Counter-ions that a name gives are not always drawn.
Legend:
Test in all cases: phenotypically active (imaging signature differs from DMSO and reproducible) at any of 0.3-9 uM (binary (1 = active, 0 = inactive)); higher = active
Settings in all cases: treatment time: 24 h
[1] = system: A549-ACTB-RAB5A
Method in brief: (§1)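 Each of fifteen gene-edited A549, HepG2 and WPMY1 reporter lines, marked with BFP for segmentation and GFP and RFP/FusionRed, was treated in four wells at 0.3, 1, 3 or 9 µM for 24 h prior to live imaging. Normalisation of per-well live-cell features used solvent control wells. Deviation needed ≥3 of 4 wells beyond the 95th percentile of control Euclidean distances, and reproducibility needed a median replicate Pearson correlation above the 95th percentile of non-replicates. Both were required for phenotypic activity.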

[2] = system: A549-CANX-COX4
Method in brief: as §1

[3] = system: A549-GM130-SQSTM1
Method in brief: as §1

[4] = system: A549-TP53BP1-CLTA
Method in brief: as §1

[5] = system: A549-TUBA1B-RELA
Method in brief: as §1

[6] = system: HepG2-ACTB-RAB5A
Method in brief: as §1

[7] = system: HepG2-CANX-COX4
Method in brief: as §1

[8] = system: HepG2-GM130-SQSTM1
Method in brief: as §1

[9] = system: HepG2-TP53BP1-CLTA
Method in brief: as §1

[10] = system: HepG2-TUBA1B-RELA
Method in brief: as §1

[11] = system: WPMY1-ACTB-RAB5A
Method in brief: as §1

[12] = system: WPMY1-CANX-COX4
Method in brief: as §1

[13] = system: WPMY1-GM130-SQSTM1
Method in brief: as §1

[14] = system: WPMY1-TP53BP1-CLTA
Method in brief: as §1

[15] = system: WPMY1-TUBA1B-RELA
Method in brief: as §1

Measured: phenotypically active

Cc1ccc(OCCSc2ncccn2)c(Br)c1 [ZLN 024 hydrochloride]
inactive: [1] 0 | [2] 0 | [3] 0 | [4] 0 | [5] 0 | [6] 0 | [7] 0 | [8] 0 | [9] 0 | [10] 0 | [11] 0 | [12] 0 | [13] 0 | [14] 0 | [15] 0

Cc1cc(C(=O)NNCc2ccccc2)no1 [isocarboxazid]
inactive: [1] 0 | [2] 0 | [3] 0 | [4] 0 | [5] 0 | [6] 0 | [7] 0 | [8] 0 | [9] 0 | [10] 0 | [11] 0 | [12] 0 | [13] 0 | [14] 0 | [15] 0

CN(C)CC/C=C1\c2ccccc2COc2ccc(CC(=O)O)cc21 [olopatadine]
inactive: [1] 0 | [2] 0 | [3] 0 | [4] 0 | [5] 0 | [6] 0 | [7] 0 | [8] 0 | [9] 0 | [10] 0 | [11] 0 | [12] 0 | [13] 0 | [14] 0 | [15] 0

NC12CC3CC(CC(C3)C1)C2 [amantadine]
inactive: [1] 0 | [2] 0 | [3] 0 | [4] 0 | [5] 0 | [6] 0 | [7] 0 | [8] 0 | [9] 0 | [10] 0 | [11] 0 | [12] 0 | [13] 0 | [14] 0 | [15] 0

O=C(O)CCCC[C@@H]1SC[C@@H]2NC(=O)N[C@@H]21 [Biotin]
inactive: [1] 0 | [2] 0 | [3] 0 | [4] 0 | [5] 0 | [6] 0 | [7] 0 | [8] 0 | [9] 0 | [10] 0 | [11] 0 | [12] 0 | [13] 0 | [14] 0 | [15] 0

C[C@H](CCC(=O)NCC(=O)O)[C@H]1CC[C@H]2[C@@H]3[C@H](O)C[C@@H]4C[C@H](O)CC[C@]4(C)[C@H]3C[C@H](O)[C@]12C [Glycocholic acid]
inactive: [1] 0 | [2] 0 | [3] 0 | [4] 0 | [5] 0 | [6] 0 | [7] 0 | [8] 0 | [9] 0 | [10] 0 | [11] 0 | [12] 0 | [13] 0 | [14] 0 | [15] 0

O=C(NCCO)c1cc(C(=O)NCCO)cc(C(=O)NCCO)c1
inactive: [1] 0 | [2] 0 | [3] 0 | [4] 0 | [5] 0 | [6] 0 | [7] 0 | [8] 0 | [9] 0 | [10] 0 | [11] 0 | [12] 0 | [13] 0 | [14] 0 | [15] 0

CC1(C)CCC(c2ccc(Cl)cc2)=C(CN2CCN(c3ccc(C(=O)NS(=O)(=O)c4ccc(N[C@H](CCN5CCOCC5)CSc5ccccc5)c(S(=O)(=O)C(F)(F)F)c4)cc3)CC2)C1 [navitoclax]
inactive: [1] 0 | [2] 0 | [3] 0 | [4] 0 | [5] 0 | [6] 0 | [7] 0 | [8] 0 | [9] 0 | [10] 0 | [11] 0 | [12] 0 | [13] 0 | [14] 0 | [15] 0

O=C(/C=C/N1C[C@H]2C[C@@H]1CN2c1ccccn1)c1ccccc1O
inactive: [1] 0 | [2] 0 | [3] 0 | [4] 0 | [5] 0 | [6] 0 | [7] 0 | [8] 0 | [9] 0 | [10] 0 | [11] 0 | [12] 0 | [13] 0 | [14] 0 | [15] 0

FC(F)OC(F)C(F)(F)F (stereo not given) [desflurane]
inactive: [1] 0 | [2] 0 | [3] 0 | [4] 0 | [5] 0 | [6] 0 | [7] 0 | [8] 0 | [9] 0 | [10] 0 | [11] 0 | [12] 0 | [13] 0 | [14] 0 | [15] 0

O=C(/C=C\c1ccc(O)c(O)c1)O[C@H]1C[C@](OC(=O)/C=C/c2ccc(O)c(O)c2)(C(=O)O)C[C@H](O)[C@H]1O [Cynarin]
inactive: [1] 0 | [2] 0 | [3] 0 | [4] 0 | [5] 0 | [6] 0 | [7] 0 | [8] 0 | [9] 0 | [10] 0 | [11] 0 | [12] 0 | [13] 0 | [14] 0 | [15] 0

Reference: the supplement of paper PMC7411054
